The text below walks through data of PubChem BioAssay AID434961 (Broad Institute, 2010).

Screen size: about 7,700 compounds; about 15 (0.2%) were called active. Another 6% or so got no clear call; they are omitted.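 How the source made its calls: active means more than half of replicate wells with inhibition above about 18% (limit read from the data, passing the limit was not always enough); inconclusive means exactly half of replicate wells above that limit; inactive means fewer than half of replicates above it.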 Only a selection was taken, and actives are over-represented in it overall.

This test concerns the target Regulator of chromosome condensation (Homo sapiens) + GTP-binding nuclear protein Ran (Homo sapiens) + Importin subunit beta-1 (Homo sapiens) (UniProt P18754+P62826+Q14974). Description: inhibitors of Ran–importin-beta complex formation, primary screen, biochemical, CFP-Ran/YFP-importin-beta FRET, RCC1, cell-free (AID 434961).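 Further: 0% = DMSO wells and 100% inhibition = RanGDP control wells on each plate.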 Particulars: hits give high values, concentration not given here.
One may read the inhibition as the change of the read-out against control, counted positive when it falls. `C[C@@H]1CCCCO[C@@H](CN(C)C(=O)CCCN(C)C)[C@H](C)CN([C@@H](C)CO)C(=O)c2cc(N(C)C)ccc2O1`: the inhibition is 1.1% (inactive).

As for `CNC[C@@H]1OCCCC[C@@H](C)Oc2ccc(N)cc2C(=O)N([C@H](C)CO)C[C@H]1C`, the inhibition was 0.828% (inactive).

`Cc1noc(C)c1NC(=O)Nc1ccc2c(c1)C(=O)N([C@H](C)CO)C[C@@H](C)[C@@H](CN(C)C(=O)Nc1c(C)noc1C)OCCCC[C@@H](C)O2`: the inhibition is 20.4% (active).

As to `C[C@H]1CCCCO[C@@H](CN(C)Cc2ccncc2)[C@@H](C)CN([C@@H](C)CO)C(=O)c2cc(N(C)C)ccc2O1`, the inhibition is 1.7% (inactive).

On to `C[C@H](CO)N1C[C@H](C)[C@@H](CN(C)C(=O)Nc2ccc3c(c2)OCO3)Oc2ccc(N(C)C)cc2C1=O`, for which the inhibition was -2.04% (inactive).

For the compound `C[C@@H]1CN([C@@H](C)CO)C(=O)c2cccc(NS(C)(=O)=O)c2O[C@@H]1CN(C)Cc1ccncc1`, the inhibition was 0.304% (inactive).

As for `Cc1noc(C)c1NC(=O)N(C)C[C@@H]1Oc2ccc(N(C)C)cc2CC(=O)N([C@H](C)CO)C[C@H]1C`, the inhibition is 24.7% (active).

Regarding `Cc1noc(C)c1NC(=O)Nc1ccc2c(c1)CC(=O)N([C@H](C)CO)C[C@@H](C)[C@@H](CN(C)C(=O)NC(C)C)O2`, the inhibition is 0.926% (inactive).

Consider `C[C@@H]1CCCCO[C@@H](CN(C)C(=O)c2ccncc2)[C@@H](C)CN([C@@H](C)CO)C(=O)c2cc(NS(=O)(=O)c3cccs3)ccc2O1`, for which the inhibition is -2.75% (inactive).

`C[C@@H]1CCCCO[C@H](CN(C)Cc2ccc3c(c2)OCO3)[C@@H](C)CN([C@H](C)CO)C(=O)c2cc(NC(=O)CCCN(C)C)ccc2O1`: the inhibition is 20.5% (active).

`C[C@@H]1CN([C@@H](C)CO)C(=O)c2cc(NS(C)(=O)=O)ccc2O[C@@H](C)CCCCO[C@H]1CN(C)C(=O)Cc1ccccc1`: the inhibition is 20.6% (active).

As for `C[C@@H]1CN([C@H](C)CO)C(=O)Cc2cc(NC(=O)Nc3ccc4c(c3)OCO4)ccc2O[C@@H]1CN(C)CC1CC1`, the inhibition is 24.2% (active).

With `C[C@H]1CCCCO[C@H](CN(C)C(=O)CCC(F)(F)F)[C@@H](C)CN([C@@H](C)CO)C(=O)c2cc(NC(=O)CCC(F)(F)F)ccc2O1`, the inhibition was 4.31% (inactive).

With `C[C@H](CO)N1C[C@H](C)[C@H](CN(C)C(=O)Nc2ccccc2)Oc2c(NC(=O)c3ccc(-c4nccs4)cc3)cccc2C1=O`, the inhibition was -2.67% (inactive).

As to `C[C@@H]1CN([C@H](C)CO)C(=O)c2cc(NS(C)(=O)=O)ccc2O[C@@H](C)CCCCO[C@@H]1CN(C)Cc1ccncc1`, the inhibition is 30% (active).

Take `C[C@@H]1CN([C@H](C)CO)C(=O)c2cccc(NC(=O)c3ccc(-c4nccs4)cc3)c2O[C@@H]1CN(C)CC1CC1`: the inhibition is 29.6% (active).

Turning to `CNC[C@H]1Oc2ccc(NS(=O)(=O)c3cccs3)cc2CC(=O)N([C@H](C)CO)C[C@H]1C`, the inhibition is -0.195% (inactive).

For the compound `C[C@H](CO)N1C[C@H](C)[C@H](CN(C)Cc2ccc(Cl)c(Cl)c2)Oc2c(NS(=O)(=O)c3cn(C)cn3)cccc2C1=O`, the inhibition was -0.00607% (inactive).

For `C[C@@H]1CCCCO[C@@H](CN(C)C(=O)CCC(F)(F)F)[C@@H](C)CN([C@@H](C)CO)C(=O)c2cc(NC(=O)CCC(F)(F)F)ccc2O1`, the inhibition was 17.9% (active).

As to `COC(=O)N(C)C[C@H]1OCc2cn(nn2)CCCC(=O)N([C@@H](C)CO)C[C@H]1C`, the inhibition is 18.2% (active).

Take `Cc1noc(C)c1S(=O)(=O)N(C)C[C@@H]1Oc2ccc(NC(=O)C3CCCCC3)cc2CC(=O)N([C@@H](C)CO)C[C@@H]1C`: the inhibition is -3.61% (inactive).

As for `C[C@@H]1CN([C@@H](C)CO)C(=O)CCCn2nncc2CO[C@@H]1CN(C)C`, the inhibition is 4.43% (inactive).

Take `C[C@H]1CN([C@@H](C)CO)C(=O)c2cccc(NC(=O)c3ccc(-c4nccs4)cc3)c2O[C@H]1CN(C)C(=O)Nc1ccccc1`: the inhibition is 18.7% (active).

Turning to `CNC[C@H]1OCCCC[C@H](C)Oc2ccc(NS(=O)(=O)c3cccs3)cc2C(=O)N([C@@H](C)CO)C[C@@H]1C`, the inhibition was 1.28% (inactive).

Consider `C[C@H](CO)N1C[C@H](C)[C@@H](CN(C)Cc2ccncc2)Oc2c(NS(C)(=O)=O)cccc2C1=O`, for which the inhibition was 29.9% (active).

For `C[C@@H]1CCCCO[C@H](CN(C)C(=O)C2CCCCC2)[C@H](C)CN([C@@H](C)CO)C(=O)c2cc(NC(=O)c3ccncc3)ccc2O1`, the inhibition was 2% (inactive).

As for `C[C@H](CO)N1C[C@H](C)[C@H](CN(C)Cc2ccncc2)OCCCC[C@H](C)Oc2ccc(NC(=O)CCCN(C)C)cc2C1=O`, the inhibition was 1.3% (inactive).

As to `C[C@H]1CN([C@@H](C)CO)C(=O)Cc2cc(NC(=O)C3CC3)ccc2O[C@H]1CN(C)Cc1ccc(Cl)c(Cl)c1`, the inhibition is 7.64% (inactive).

For the compound `Cc1ccc(S(=O)(=O)Nc2ccc3c(c2)CC(=O)N([C@H](C)CO)C[C@H](C)[C@@H](CN(C)Cc2ccncc2)O3)cc1`, the inhibition was 0.0587% (inactive).

With `C[C@@H]1CN([C@H](C)CO)C(=O)Cc2cc(NS(=O)(=O)c3cn(C)cn3)ccc2O[C@H]1CN(C)CC1CC1`, the inhibition is 1.45% (inactive).

In the case of `Cc1noc(C)c1NC(=O)Nc1ccc2c(c1)C(=O)N([C@H](C)CO)C[C@H](C)[C@@H](CN(C)C(=O)Nc1c(C)noc1C)OCCCC[C@@H](C)O2`, the inhibition was 0.0737% (inactive).

Take `CC(C)NC(=O)N(C)C[C@H]1Oc2ccc(N(C)C)cc2CC(=O)N([C@H](C)CO)C[C@@H]1C`: the inhibition was 0.831% (inactive).

Turning to `CNC[C@H]1Oc2ccc(NC(=O)Cc3ccccc3)cc2C(=O)N([C@H](C)CO)C[C@@H]1C`, the inhibition is -10.8% (inactive).

Turning to `C[C@H]1CN([C@@H](C)CO)C(=O)Cc2cc(NC(=O)Cc3cn(C)c4ccccc34)ccc2O[C@@H]1CN(C)C(=O)Nc1ccccc1`, the inhibition was 0.0312% (inactive).

Regarding `Cc1noc(C)c1NC(=O)N(C)C[C@@H]1OCCCC[C@@H](C)Oc2ccc(NC(=O)Cc3ccccc3)cc2C(=O)N([C@@H](C)CO)C[C@@H]1C`, the inhibition is 4.99% (inactive).

For `C[C@H]1CN([C@@H](C)CO)C(=O)c2cccc(NS(=O)(=O)c3ccc(Cl)cc3)c2O[C@H]1CN(C)Cc1ccncc1`, the inhibition was -0.815% (inactive).

As for `Cc1noc(C)c1S(=O)(=O)Nc1cccc2c1O[C@@H](CN(C)Cc1ccc(C(F)(F)F)cc1)[C@@H](C)CN([C@@H](C)CO)C2=O`, the inhibition is -1.54% (inactive).

On to `C[C@@H]1CCCCO[C@H](CN(C)Cc2ccncc2)[C@H](C)CN([C@H](C)CO)C(=O)c2cc(NC(=O)c3ccncc3)ccc2O1`, for which the inhibition is -0.929% (inactive).
